Reference: paper PMC4336329 (PLoS ONE, 2015)
Out of some 310,000 compounds screened, about 14,000 (4.5%) showed an effect of 50% or more. Effects have a minus sign here. Only a selection was taken, and strong results are over-represented in it overall.

target: human ether-à-go-go-related gene (hERG) potassium channel (human, UniProt Q12809); test: primary screen, population patch clamp on CHO cells stably expressing hERG; higher = less effect of the substance
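Also: peak tail current of the secondary pulse compared with the same well before compound.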

Chain of human ether-à-go-go-related gene (hERG) potassium channel (Q12809 whole entry, looked up): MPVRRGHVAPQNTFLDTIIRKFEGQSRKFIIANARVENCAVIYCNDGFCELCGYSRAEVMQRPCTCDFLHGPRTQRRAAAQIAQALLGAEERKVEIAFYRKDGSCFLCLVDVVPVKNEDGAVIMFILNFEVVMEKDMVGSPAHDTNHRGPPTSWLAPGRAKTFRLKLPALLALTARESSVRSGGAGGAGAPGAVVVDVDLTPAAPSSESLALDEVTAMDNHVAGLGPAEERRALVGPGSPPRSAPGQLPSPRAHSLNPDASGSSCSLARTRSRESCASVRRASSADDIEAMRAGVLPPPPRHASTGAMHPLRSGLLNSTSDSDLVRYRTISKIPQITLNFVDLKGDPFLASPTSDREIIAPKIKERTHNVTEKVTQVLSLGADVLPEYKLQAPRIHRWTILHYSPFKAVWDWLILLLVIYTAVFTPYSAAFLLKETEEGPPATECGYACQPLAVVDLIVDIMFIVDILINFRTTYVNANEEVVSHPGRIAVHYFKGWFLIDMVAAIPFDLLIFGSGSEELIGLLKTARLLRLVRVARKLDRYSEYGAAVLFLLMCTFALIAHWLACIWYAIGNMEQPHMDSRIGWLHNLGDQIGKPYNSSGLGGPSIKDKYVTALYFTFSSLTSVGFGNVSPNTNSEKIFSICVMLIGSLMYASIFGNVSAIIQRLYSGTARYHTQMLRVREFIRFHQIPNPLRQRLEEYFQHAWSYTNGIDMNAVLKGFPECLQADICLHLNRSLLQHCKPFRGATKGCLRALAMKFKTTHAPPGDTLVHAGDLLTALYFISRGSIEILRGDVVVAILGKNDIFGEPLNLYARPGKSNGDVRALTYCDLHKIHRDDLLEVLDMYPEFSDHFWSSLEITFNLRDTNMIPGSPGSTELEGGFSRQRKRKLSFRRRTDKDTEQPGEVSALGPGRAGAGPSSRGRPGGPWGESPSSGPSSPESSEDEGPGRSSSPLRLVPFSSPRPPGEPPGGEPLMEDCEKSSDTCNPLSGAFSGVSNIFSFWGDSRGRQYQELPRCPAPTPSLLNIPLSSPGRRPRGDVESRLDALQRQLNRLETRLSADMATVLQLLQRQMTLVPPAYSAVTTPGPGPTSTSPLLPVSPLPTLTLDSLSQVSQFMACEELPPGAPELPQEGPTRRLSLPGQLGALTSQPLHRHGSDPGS

Structure (SMILES) | hERG current change (%, negative = inhibition) at 10uM
CCOC(=O)NC(=O)CSc1ccc2ccccc2n1 | 14%
COc1ccccc1OCCNC(=O)c1cc(=O)[nH]c2ccccc12 | -4.62%
CCCCCCC(=O)Nc1ccc(C(=O)N2CCCC2)cc1 | 0.864%
Cc1ccc(NC(=O)Cc2n[nH]c(=O)c3ccccc23)cc1S(=O)(=O)N1CCCCCC1 | -51.5%
O=C(Nc1cc(C(F)(F)F)ccc1N1CCOCC1)c1ccccc1 | 12.6%
O=C(CCN1C(=O)/C(=C/c2ccccc2F)SC1=S)NCCc1ccc(O)cc1 | 14.1%
CN(CC(O)COc1ccc2ccccc2c1)C1CCCCC1.Cl (centres unmarked) | -45.2%
O=C(CCCC1=NS(=O)(=O)c2ccccc2N1)N1CCN(c2ccc([N+](=O)[O-])cc2)CC1 | -1.34%
CN1CCC(=O)N([C@H](CO)Cc2ccccc2)CC1 | 12%
COc1ccc(N2CCN(c3nc4c(c(=O)[nH]c(=O)n4C)n3Cc3cccc(C)c3)CC2)cc1 | -14.2%
CC(C)(C)c1ccc(COc2ccsc2C(=O)O)cc1 | -6.72%
CCC(=O)c1ccc(N2CCN(C(=O)c3cc([N+](=O)[O-])ccc3F)CC2)c(F)c1 | -42.9%
Cc1cc2c(=O)n(Cc3ccco3)c(SCC(=O)NCc3ccco3)nc2s1 | -35.8%
O=C(NCc1ccc(F)cc1)C(=O)NCC1CCCN1S(=O)(=O)c1ccccc1 (centres unmarked) | -38.2%
COc1cc(NC(=O)[C@@H](NC(=O)c2ccco2)C(C)C)c(OC)cc1NC(=O)c1ccccc1 | -36%
O=C(c1ccco1)N1CCN(C(=O)c2cc3c(=O)oc4ccccc4c3s2)CC1 | -62.9%
CN(C)c1ccc(CNCCC(Cc2ccccc2)c2ccco2)cc1 (centres unmarked) | -52.3%
CCCCn1c(N)c(N(CCOC)C(=O)CSc2ccccc2C)c(=O)[nH]c1=O | -26.6%
COc1ccc(C(CNC(=O)C(CC(C)C)NS(=O)(=O)c2ccc(C)cc2)N2CCOCC2)cc1 (centres unmarked) | -3.25%
N#Cc1cnn(-c2cccc(Cl)c2)c1N | 11.6%
CCN1CCN(C(=O)c2sc3nc(C)nc(N4CCC(C)CC4)c3c2C)CC1 | -8.16%
COCc1ccc(CN2CCC(n3nccc3NC(=O)CCOc3ccccc3)CC2)o1 | -0.748%

Structure (SMILES) | hERG current change (%, negative = inhibition) at 10uM
CC(C)(C)NC(=O)CN(Cc1cccs1)C(=O)C1COc2ccccc2O1 (centres unmarked) | -14.7%
CCCCNC(=O)c1ccc(N2CCC3(CC2)OCCO3)c([N+](=O)[O-])c1 | -22.2%
CN(C)CCNC(=O)c1sc2nc(-c3ccccc3)cc(C(F)(F)F)c2c1N | -57.8%
CC(=O)c1ccc(N2CCN(CC(=O)Nc3ccccc3C(=O)NC3CC3)CC2)c(F)c1 | -27.9%
COc1ccc2nc(/C=N/NC(=O)[C@H](CCSC)NC(=O)OC(C)(C)C)ccc2c1 | -59.7%
O=C(c1cccn2c(=O)c3ccccc3nc12)N1CCN(c2ccccn2)CC1 | -53%
CCC(C)Sc1nc2c(c(=O)[nH]c(=O)n2C)n1C (centres unmarked) | -4.04%
CN(C)CCNC(C(=O)Nc1cccc(C(F)(F)F)c1)c1ccccc1.O=C(O)C(=O)O (centres unmarked) | -56.7%
CC(=O)c1ccccc1NS(=O)(=O)c1c(C)nn(-c2ccccc2)c1C | 3.03%
C=C1C(=O)C=C2CN(C(=O)c3ccccc3)[C@@](Cc3ccc(F)cc3)(C(=O)OC)[C@@H]12 | -3.22%
CN(C)c1ccc(/C=C/c2cccc[n+]2[O-])cc1 | 19.7%
CC(C)CNC(=O)c1c(N)n(Cc2ccco2)c2nc3ccccc3nc12 | -14.1%
O=C(NCCN1CCOCC1)c1ccc(CSc2nc3ccncc3n2Cc2ccc(F)cc2)cc1 | -8.35%
O=C1CCCC(O)=C1N=Nc1ccc(S(=O)(=O)N2CCOCC2)cc1 | 2.06%
COCCNC(=O)C(c1ccco1)N(C(=O)Cn1nnc2ccccc21)c1cc(C)ccc1C (centres unmarked) | -4.75%
O=C(c1cc(-c2ccccc2)nc2ccccc12)N1CCOCC1 | 27.6%
CC(C)Cn1nc(-c2ccccc2)c2ccccc2c1=O | 20.1%
CCN1CCN(Cc2ccc(NC(=O)Nc3ccc(OC)cc3)cc2)CC1 | -7.9%
COc1ccc(OC)c(/C=C/C(=O)N(C)CC(=O)Nc2ccc(C)cc2)c1 | -18.3%
CCN1CCN(C(c2cccs2)C(C)NC(=O)c2ccccc2)CC1 (centres unmarked) | -1.79%
Cl.O=C(O)c1ccc(CNCc2ccc(F)cc2)cc1 | 16.4%
O=C(NCc1cccnc1)c1cccnc1-c1nc2ccccc2s1 | -14%
